These results are taken from PubChem BioAssay (NCI).

About 83,000 compounds went through this panel and 20% of them were active in at least one assay; those are over-represented in the sample as a whole.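 Cell lines were cultured in 96-well plates, exposed to a single compound concentration, and assessed for percent growth 48 hours later.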 Unmarked numbers belong to inactive results. Activity calls are given as the source filed them. Rule for the calls: active = growth percent below 10; inactive = the rest.

In the first experiment the test system is SF-295 CNS. Description: NCI-60 one-dose screen, 48 h (100 = growth as untreated, 0 = no growth, -100 = all killed). Particulars: 10 µM.
Turning to `O=C(O)/C=C/c1ccc2c(c1)CCC2`, the growth is 98.9%.
The same measure, in the same setting: the figure for `O=C1OC(=O)C2C1C1(Cl)C(Cl)=C(Cl)C2(Cl)C2C(=O)OC(=O)C21` (stereo not drawn) is 105%.
On the same count and under the same terms, in the case of `CC(=O)N(C)c1ccc([N+](=O)[O-])cc1` it was 107%.
Same read-out and setting: in the case of `COc1ccc(/C(C#N)=C2C=C/C(=N/O)c3ccccc3\2)cc1` it was -38.6% (active); in that of `CCOC(=O)C1=C(C)NC(=O)NC1c1cccs1` (stereo not drawn), 112%; in that of `COc1cc(C2c3cc4c(cc3C3OC(=O)C2C3CO)OCO4)cc(OC)c1OC` (stereo not drawn), 3.2% (active).
Turning to `O=C(CCl)N1CCN(C/C=C/c2ccccc2)CC1`, the growth is 105%.
Same read-out and setting: in the case of `CC(C)(C)n1nc(C2CC2)c(Br)c1NC(=O)c1ccccc1F` it was 94.9%; in that of `CCOC(=O)C/C(C)=N\O`, 91.6%.
As for `O=C(CS)Nc1ccc2ccccc2c1`, the growth is 123%.
The same measure, in the same setting: in the case of `C=CCCCCCCCCCOC(C)=O` it was 105%.
As to `COc1cc(-c2ccc(NC(=O)NC3CC3)c(OC)c2)ccc1NC(=O)NC1CC1`, the growth is 75.9%.
As for `CC(=O)OCC(=O)[C@@]1(O)CC[C@H]2[C@@H]3CC[C@@H]4C[C@H](O)CC[C@]4(C)[C@H]3C(=O)C[C@@]21C`, the growth is 104%.
Take `NC(=O)NC(=O)c1ccc(Cl)cc1`: the growth was 112%.
Same read-out and setting: the figure for `NC(=O)c1ccc(N=C(N)N=C(N)N)cc1` is 96.8%; for `Oc1ccc(Cc2ccccc2)c2cccnc12` it is 32.4%; for `C/C(=C\c1cc(Cl)ccc1OCC(=O)O)[N+](=O)[O-]` it is 108%.
On the same count and under the same terms, in the case of `O=[N+]([O-])c1ccc(Cl)c(S(=O)(=O)O)c1` it was 112%; in that of `CC(CN1CCCCC1)NC(=O)c1scnc1-c1ccccc1` (stereo not drawn), 79%.

The next experiment deals with SF-539 CNS. The experiment is described as above. The note with it: 10 µM.
Turning to `C=CC(=O)OCCCCCCCC`, the growth was 99.5%.
The same measure, in the same setting: in the case of `CCOC(=O)CNN` it was 108%.
On to `NNc1ccccc1C(=O)O`, for which the growth is 101%.
As to `CCOC(=O)C1=C(Nc2ccc(Br)cc2)C(=O)N(CC)C1`, the growth was 84.9%.
In the case of `Cc1cc(C(O)(c2ccc(Nc3ccccc3)cc2)c2ccc(Nc3ccc(S(=O)(=O)O)cc3)cc2)ccc1N` (stereo not drawn), the growth is -63.9% (active).
Consider `CC1(c2ccccc2)NC(=O)NC1=O` (stereo not drawn), for which the growth is 117%.
Consider `C=CC[N+](C)(C)C`, for which the growth is 98.1%.
Still for that read-out and setting: in the case of `O=C1N(C[P+](c2ccccc2)(c2ccccc2)c2ccccc2)CCCN1C[P+](c1ccccc1)(c1ccccc1)c1ccccc1` it was 106%.
Still for that read-out and setting: in the case of `Brc1cnc2ccccc2c1` it was 103%.
Same read-out and setting: the figure for `Nc1ccc(N)c([N+](=O)[O-])c1` is 94.9%; for `CSC[C@H](NC(=O)COc1cccc2cnccc12)C(=O)NC(Cc1ccccc1)C(O)C(=O)N1CSC[C@H]1C(=O)NC(C)(C)C` (stereo partly drawn) it is 103%; for `OC(c1ccccn1)C(O)c1ccccn1` (stereo not drawn) it is 102%.
As to `CCNCCCCNCCCCNCCCCNCCCCNCC`, the growth is 122%.
In the case of `NC(=S)CN1CCOCC1`, the growth was 111%.
The same measure, in the same setting: in the case of `CC(C)=CC(=O)OC(=O)C=C(C)C` it was 105%; in that of `COc1ccc(C(O)c2ccccc2)cc1` (stereo not drawn), 102%; in that of `N#CC(=Nc1cccc(F)c1)C1=C(O)c2ccccc2C1=O`, 95.6%.
On to `COC(=O)c1ccc(NC(=O)CCl)cc1`, for which the growth was 96.7%.
Same read-out and setting: in the case of `O=C(O)CCC(NC(=O)OCc1ccccc1)C(=O)O` (stereo not drawn) it was 111%; in that of `Cc1cc(C)cc(NCCC#N)c1`, 104%; in that of `O=C(O)/C=C/c1ccc2c(c1)CCC2`, 106%.
The same measure, in the same setting: in the case of `O=C1OC(=O)C2C1C1(Cl)C(Cl)=C(Cl)C2(Cl)C2C(=O)OC(=O)C21` (stereo not drawn) it was 98.8%.
Take `CC(=O)N(C)c1ccc([N+](=O)[O-])cc1`: the growth was 106%.
Consider `COc1ccc(/C(C#N)=C2C=C/C(=N/O)c3ccccc3\2)cc1`, for which the growth was -14.7% (active).
Still for that read-out and setting: in the case of `CCOC(=O)C1=C(C)NC(=O)NC1c1cccs1` (stereo not drawn) it was 103%; in that of `COc1cc(C2c3cc4c(cc3C3OC(=O)C2C3CO)OCO4)cc(OC)c1OC` (stereo not drawn), -7.04% (active); in that of `O=C(CCl)N1CCN(C/C=C/c2ccccc2)CC1`, 104%.
On to `CC(C)(C)n1nc(C2CC2)c(Br)c1NC(=O)c1ccccc1F`, for which the growth was 100%.
The same measure, in the same setting: in the case of `CCOC(=O)C/C(C)=N\O` it was 107%; in that of `O=C(CS)Nc1ccc2ccccc2c1`, 99.5%.
As to `C=CCCCCCCCCCOC(C)=O`, the growth was 105%.
Same read-out and setting: in the case of `COc1cc(-c2ccc(NC(=O)NC3CC3)c(OC)c2)ccc1NC(=O)NC1CC1` it was 67.2%.
Still for that read-out and setting: in the case of `CC(=O)OCC(=O)[C@@]1(O)CC[C@H]2[C@@H]3CC[C@@H]4C[C@H](O)CC[C@]4(C)[C@H]3C(=O)C[C@@]21C` it was 100%; in that of `NC(=O)NC(=O)c1ccc(Cl)cc1`, 104%.
For the compound `NC(=O)c1ccc(N=C(N)N=C(N)N)cc1`, the growth was 96.8%.
Same read-out and setting: in the case of `Oc1ccc(Cc2ccccc2)c2cccnc12` it was 11.8%.
`C/C(=C\c1cc(Cl)ccc1OCC(=O)O)[N+](=O)[O-]`: the growth is 109%.
`O=[N+]([O-])c1ccc(Cl)c(S(=O)(=O)O)c1`: the growth is 97.8%.
On to `CC(CN1CCCCC1)NC(=O)c1scnc1-c1ccccc1` (stereo not drawn), for which the growth is 114%.
